This is part of a sample that, as a whole, favours compounds with a hit. Of some 83,000 tested, about 20% had one in any assay.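 Activity criterion: percent growth below 10, measured after cells in 96-well plates were exposed to a single compound concentration for 48 hours.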 A number with no mark means an inactive call. The source made the active and inactive calls.
Columns and labels:
Assay in all cases: NCI-60 one-dose screen, 48 h (100 = growth as untreated, 0 = no growth, -100 = all killed)
Details in all cases: 10 µM unless noted
NCI-H23 lung = system: NCI-H23 lung
NCI-H226 lung = system: NCI-H226 lung
NCI-H322M lung = system: NCI-H322M lung
HOP-62 NSCLC = system: HOP-62 NSCLC
NCI-H460 lung = system: NCI-H460 lung
HOP-92 NSCLC = system: HOP-92 NSCLC
NCI-H522 lung = system: NCI-H522 lung
A549/ATCC NSCLC = system: A549/ATCC NSCLC
786-0 renal = system: 786-0 renal
COLO 205 colon = system: COLO 205 colon
DU-145 prostate = system: DU-145 prostate
K-562 leukemia = system: K-562 leukemia
MALME-3M melanoma = system: MALME-3M melanoma
MDA-MB-231 breast = system: MDA-MB-231 breast
RXF 393 renal = system: RXF 393 renal
SF-268 CNS = system: SF-268 CNS
SF-295 CNS = system: SF-295 CNS
SF-539 CNS = system: SF-539 CNS
UACC-257 melanoma = system: UACC-257 melanoma
M14 melanoma = system: M14 melanoma

Structure (SMILES)	growth (NCI-H23 lung)	growth (NCI-H226 lung)	growth (NCI-H322M lung)	growth (HOP-62 NSCLC)	growth (NCI-H460 lung)	growth (HOP-92 NSCLC)	growth (NCI-H522 lung)	growth (A549/ATCC NSCLC)	growth (786-0 renal)	growth (COLO 205 colon)	growth (DU-145 prostate)	growth (K-562 leukemia)	growth (MALME-3M melanoma)	growth (MDA-MB-231 breast)	growth (RXF 393 renal)	growth (SF-268 CNS)	growth (SF-295 CNS)	growth (SF-539 CNS)	growth (UACC-257 melanoma)	growth (M14 melanoma)
O=C(Nc1ccc(F)cc1)Nc1ccc(NC(=O)c2cc(Cl)nc3ccccc23)cc1	69.2%	52.8%	59.6%	22.4%	18.5%	23.5%	61.7%	79.8%	98.4%	53.5%	57%	58.5%	53.7%	45.9%	86.9%	68.1%	64.6%	35.6%	79.8%	74.3%
COc1cc(C=O)ccc1OC1OC(COC(C)=O)C(OC(C)=O)C(OC(C)=O)C1OC(C)=O (stereo not given)	102%	93.8%	120%	94%	104%	88.7%	104%	94.8%	105%	98.7%	107%	116%	102%	101%	103%	99.2%	102%	96.7%	101%	96.6%
COc1cc2c(c(O)c1Br)C(=O)c1c(O)cc(C[C@H](C)O)cc1[C@H]2[C@H]1c2cc(C[C@H](C)O)cc(O)c2C(=O)c2c1cc(OC)c(Br)c2O	6.19% (active)	14.3%	17.2%	16.5%	0.308% (active)	-21.3% (active)	2.22% (active)	11.1%	10.4%	-35.3% (active)	24.5%	5.05% (active)	-26.8% (active)	-58.1% (active)	21.1%	19.4%	-21.4% (active)	-23.8% (active)	-2.79% (active)	16.5%
COc1cc2oc(-c3cccc(C(=O)Nc4ccc(Br)cc4)c3)cc(=O)c2c(OC)c1OC	77.7%	10.7%	62.4%	58%	36.2%	50.9%	60.9%	52.3%	67.4%	54.4%	57.6%	48.9%	80.9%	30.8%	-2.47% (active)	61.8%	52.9%	65%	80.1%	27%
COc1ccc(C(=O)NNc2nc(Cl)nc(N3CCN(C(c4ccccc4)c4ccccc4)CC3)n2)cc1	3.63% (active)	90.1%	57.6%	86.5%	101%	74%	-33% (active)	92.6%	69.1%	60.5%	67.7%	-16.5% (active)	46.3%	-1.74% (active)	9.64% (active)	86.6%	96.8%	33.4%	65.2%	31.3%
Brc1ccc(Nc2csc(-c3ccccn3)n2)cc1	87.7%	70.1%	84.1%	88.2%	96.7%	102%	78.9%	99.4%	98.9%	111%	94.6%	84.5%	99.4%	81.9%	106%	90.9%	88.8%	95%	111%	93.3%
NS(=O)(=O)c1ccc(Cn2c(SCC(=O)N/N=C/c3ccccc3O)nc3ccccc3c2=O)cc1	63.2%	57%	46.8%	35.5%	49.1%	54%	-1.28% (active)	69.4%	71.1%	29.1%	72.5%	36.6%	59%	30.1%	72.2%	38.2%	65.9%	54.3%	70.6%	42%
C=C1C(=O)O[C@H]2[C@H]1CC/C(CNC(=O)CCc1ccc(OC)cc1)=C\CC[C@@]1(C)O[C@@H]21	85.3%	89.9%	91.4%	83.6%	90.4%	19.8%	20.2%	81.7%	34%	15.1%	24.2%	19.4%	69.2%	65.8%	44.6%	79.5%	91.9%	31.1%	53.1%	42.5%
CCOC(=O)CCN(CC(C)C)C(=S)Nc1ccccc1	98.8%	107%	107%	120%	107%	110%	101%	101%	101%	113%	108%	103%	102%	106%	122%	104%	101%	100%	102%	99%
O=C1Nc2cc(-c3ccc(NC(=O)C4CC4)cc3)ccc2/C1=C/c1ccc[nH]1	61.3%	101%	86.2%	104%	61.4%	129%	92.5%	107%	105%	117%	105%	98.4%	98.5%	99.5%	108%	104%	101%	90.7%	116%	99.3%
CN1C(=O)NC(c2ccc3c(c2)OCO3)C=C1c1ccccc1 (stereo not given)	96.3%	103%	92.4%	91.3%	97.6%	93.9%	80%	91.1%	83%	107%	94.7%	76.5%	88.4%	102%	91.2%	95.6%	98.6%	98.1%	98.5%	96.9%
COc1c(Cl)c2c(c(OC)c1OC)-c1ccc(SC)c(=O)cc1[C@@H](NC(=O)OCC(F)(F)F)CC2	34.1%	16.4%	33.6%	34.3%	2.44% (active)	23.4%	17.9%	22.2%	11%	-0.15% (active)	-6.54% (active)	7.39% (active)	34.9%	-1.03% (active)	18.7%	27.2%	15%	-19% (active)	70.5%	0.43% (active)
O=C(Cc1ccc(/C=C/C(=O)c2nccs2)cc1)Nc1ccccc1	97.3%	100%	100%	103%	103%	91.3%	78.5%	88.8%	93.8%	122%	105%	23.3%	98.4%	94.8%	103%	95%	97.1%	99.9%	88.6%	93.1%
CCCOc1ccc(/C=N/Nc2cc(C)nc3ccc(Br)cc23)cc1	86.9%	93.3%	94.5%	92.7%	70.5%	67.9%	101%	94.6%	100%	44.8%	86.8%	11.5%	112%	92.9%	83.4%	102%	81%	83.9%	98.7%	80.3%
O=C1OC(Cc2ccccc2)C1c1ccccc1 (stereo not given)	106%	102%	110%	104%	107%	104%	89.7%	95.9%	102%	109%	110%	108%	106%	102%	120%	97.9%	98.2%	102%	93.9%	104%
CN(C)c1ccc(Nc2c3ccccc3nc3cc(NC(=O)CCN4CCCC4)ccc23)cc1	-42.5% (active)	-1.19% (active)	-14.6% (active)	-8.55% (active)	-65.5% (active)	-9.52% (active)	-32.8% (active)	-33.5% (active)	-54% (active)	-27.3% (active)	-38.5% (active)	-4.43% (active)	-90.9% (active)	-38.1% (active)	-6.44% (active)	-6.93% (active)	6.34% (active)	-69% (active)	-52% (active)	-84.9% (active)
